In PubChem BioAssay (NCI) one finds growth data, which are given here for 13 molecules.

What all share (assay): NCI-60 one-dose screen, 48 h (100 = growth as untreated, 0 = no growth, -100 = all killed)
What all share (settings): 10 µM unless noted

Experiment [1] concerns HCT-15 colon.
Experiment [2] relates to HT29 colon.
Experiment [3] relates to SNB-75 CNS.
Experiment [4] deals with SNB-19 CNS.
For experiment [5], the system named is U251 CNS.
Experiment [6] concerns PC-3 prostate.
The test system of experiment [7] is SK-MEL-5 melanoma.
Experiment [8] deals with UACC-62 melanoma.
Experiment [9] relates to LOX IMVI melanoma.
Experiment [10] deals with SK-MEL-28 melanoma.

The panel holds about 83,000 compounds, 20% with a hit somewhere; the sample as a whole holds those more often.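 Cells were grown in 96-well plates and exposed to the test compound at a single concentration for 48 hours; results are reported as percent growth, with values below 10 considered active.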 Values without a mark were called inactive. The source made the active and inactive calls.

Consider `COc1ccc(/C=C(\C#N)C(=O)N2c3ccccc3Sc3ccc(SC)cc32)cc1F`, for which the growth in [1] is 94.9%; in [2] it was 103%; in experiment [3] it was 87.6%; in experiment [4], 90.4%; in [5], 92.9%; in experiment [6], 88.9%. Also, the growth in [7] is 93%; in experiment [8], 71.3%; in experiment [9] it was 88.8%; in experiment [10], 98.9%.
Consider `NS(=O)(=O)c1ccc(Nc2nc(N/N=C/CCc3ccccc3)nc(Nc3ccccc3)n2)cc1`, for which the growth is 105% in experiment [1]; 107% in experiment [2]; 112% in experiment [3]; 104% in experiment [4]; 104% in experiment [5]; 104% in experiment [6]. Moreover, the growth is 99.7% in experiment [7], 95.8% in [8], 95.4% in experiment [9] and 107% in [10].
As for `COC(=O)C(Cc1ccccc1)Nc1nc(NC(Cc2ccccc2)C(=O)OC)nc(N2CCOCC2)n1` (configuration not stated), the growth is 106% in experiment [1]; 101% in experiment [2]; 90.5% in [3]; 104% in experiment [4]; 105% in experiment [5]; 103% in experiment [6]. Further, the growth in experiment [7] is 98.7%; in experiment [8], 90.2%; in experiment [9], 105%; in [10], 109%.
For `COc1cc2oc(-c3cccc(C(=O)N[C@@H](CC(C)C)C(=O)OC(C)(C)C)c3)cc(=O)c2c(OC)c1OC`, the growth in experiment [1] is 36.9%; in experiment [2] it was 83.7%; in experiment [3], 80.9%; in experiment [4] it was 78.3%; in experiment [5], 76.1%; in experiment [6], 58.4%. Further, the growth was 74.1% in experiment [7], 51.6% in experiment [8], 46.5% in [9] and 95.9% in experiment [10].
Consider `CCN(CC)c1ccc2c(c1)Oc1nc(N)c(C#N)c(N)c1C2Sc1ccc(C)cc1` (configuration not stated), for which the growth in [1] is -83.8% (active); in experiment [2], -23.5% (active); in [3], -82.3% (active); in [4], -97.4% (active); in [5], -78.5% (active); in experiment [6], -88.5% (active). Also, the growth in experiment [7] was -96.4% (active); in experiment [8] it was -88.5% (active); in experiment [9], -92.2% (active); in experiment [10], -94.5% (active).
Take `Cc1noc(C)c1CSc1nc2ccccc2n1-c1ccccc1`: the growth in experiment [1] was 106%; in experiment [2], 106%; in experiment [3], 30.9%; in experiment [4], 96.5%; in [5], 102%; in experiment [6], 100%. Besides, the growth in experiment [7] is 94.4%; in [8], 72.5%; in experiment [9], 88.2%; in experiment [10], 111%.
`COc1cc(OC)c(S(N)(=O)=O)cc1C(=O)/C=C/c1ccc(Cl)cc1`: the growth in experiment [1] is -41.6% (active); in experiment [2] it was 6.08% (active); in experiment [3] it was 27.1%; in [4] it was 15.8%; in [5] it was 3.73% (active); in experiment [6], 28.2%. Besides, the growth is 5.34% (active) in experiment [7], -50.4% (active) in experiment [9] and 30.5% in experiment [10].
Regarding `COc1ccc(S(=O)(=O)NCCCNc2nccc(-c3cn(C(C)(C)C)nc3-c3ccc(Cl)c(OC)c3)n2)cc1`, the growth was 78.5% in experiment [1]; 81% in experiment [2]; 50.5% in [3]; 96.3% in experiment [4]; 98.9% in [5]; 58.3% in [6]. Also, the growth in experiment [7] was 85.8%; in experiment [8], 61.2%; in [9], 72.7%; in experiment [10], 98.9%.
For the molecule `C=C(C)[C@@H]1CC[C@]2(COCCCNCCC#N)CC[C@]3(C)[C@H](CC[C@@H]4[C@@]5(C)CC[C@H](OCCCNCCC#N)C(C)(C)[C@@H]5CC[C@]43C)[C@@H]12`, the growth in [1] is 47%; in experiment [2], 49.9%; in [3], 54.4%; in experiment [4], 83.5%; in [5] it was 70.9%; in experiment [6], 42.5%. For the same molecule, the growth in [7] is 15%; in experiment [8], 69.1%; in experiment [9] it was -1.84% (active); in [10], 90.5%.
`CC(=O)N1C(=S)NC(=O)C1CC(C)C` (configuration not stated): the growth in experiment [1] is 99.7%; in experiment [2], 115%; in experiment [3] it was 103%; in experiment [4] it was 102%; in [5] it was 101%; in experiment [6] it was 106%. Besides, the growth is 106% in experiment [7], 93.7% in experiment [8], 95.5% in experiment [9] and 101% in [10].
`CCC(NC(c1cc2cccc3ccc4cccc1c4c32)c1nnnn1C(C)(C)C)C1CCCCC1` (configuration not stated): the growth in [1] is 38.4%; in experiment [2], 69.4%; in [3] it was 75.6%; in experiment [4], 68.9%; in experiment [5] it was 53.8%; in experiment [6], 45.8%. The growth is 6.39% (active) in experiment [7], 47.6% in experiment [9] and 80.3% in experiment [10].
For the molecule `CS(=O)(=O)Nc1cc(-c2ccc3ncc(C#N)c(NCc4ccccc4F)c3c2)cnc1Cl`, the growth is 8.34% (active) in [1]; 11% in experiment [2]; 26.3% in [3]; 12.8% in experiment [4]; 11.5% in experiment [5]; 6.54% (active) in experiment [6]. The growth in experiment [7] is -93.6% (active); in experiment [8] it was -20.7% (active); in experiment [9] it was -41.9% (active); in experiment [10], 5.71% (active).
As for `COc1ccc([C@H]2[C@H](O)C(=O)N2c2cc(OC)c(OC)c(OC)c2)cc1F`, the growth is 7.86% (active) in [1]; -26% (active) in experiment [2]; 19% in [3]; 27.7% in experiment [4]; 7.47% (active) in experiment [5]; 19.8% in experiment [6]. Moreover, the growth in [7] was -30.9% (active); in experiment [9], -6.07% (active); in [10], 63%.
